# Data published in ChEMBL document CHEMBL3988442, “University of Dundee, Small-Polar-MMV Screening Library” (2021).
# For some assays here: Entries with a potency or affinity are not part of this list.
# Experiments:
# Set-up in all cases: scale not given: direction of the effect not stated beside the values
# [1] = target: Protein translocase subunit SecA (Escherichia coli (strain K12)) (UniProt P10408); assay: Assay to Identify E. coli SecA ATPase Inhibitors; format: functional; settings: 30 µM
# Sequence of Protein translocase subunit SecA (Escherichia coli (strain K12)) (P10408 whole entry): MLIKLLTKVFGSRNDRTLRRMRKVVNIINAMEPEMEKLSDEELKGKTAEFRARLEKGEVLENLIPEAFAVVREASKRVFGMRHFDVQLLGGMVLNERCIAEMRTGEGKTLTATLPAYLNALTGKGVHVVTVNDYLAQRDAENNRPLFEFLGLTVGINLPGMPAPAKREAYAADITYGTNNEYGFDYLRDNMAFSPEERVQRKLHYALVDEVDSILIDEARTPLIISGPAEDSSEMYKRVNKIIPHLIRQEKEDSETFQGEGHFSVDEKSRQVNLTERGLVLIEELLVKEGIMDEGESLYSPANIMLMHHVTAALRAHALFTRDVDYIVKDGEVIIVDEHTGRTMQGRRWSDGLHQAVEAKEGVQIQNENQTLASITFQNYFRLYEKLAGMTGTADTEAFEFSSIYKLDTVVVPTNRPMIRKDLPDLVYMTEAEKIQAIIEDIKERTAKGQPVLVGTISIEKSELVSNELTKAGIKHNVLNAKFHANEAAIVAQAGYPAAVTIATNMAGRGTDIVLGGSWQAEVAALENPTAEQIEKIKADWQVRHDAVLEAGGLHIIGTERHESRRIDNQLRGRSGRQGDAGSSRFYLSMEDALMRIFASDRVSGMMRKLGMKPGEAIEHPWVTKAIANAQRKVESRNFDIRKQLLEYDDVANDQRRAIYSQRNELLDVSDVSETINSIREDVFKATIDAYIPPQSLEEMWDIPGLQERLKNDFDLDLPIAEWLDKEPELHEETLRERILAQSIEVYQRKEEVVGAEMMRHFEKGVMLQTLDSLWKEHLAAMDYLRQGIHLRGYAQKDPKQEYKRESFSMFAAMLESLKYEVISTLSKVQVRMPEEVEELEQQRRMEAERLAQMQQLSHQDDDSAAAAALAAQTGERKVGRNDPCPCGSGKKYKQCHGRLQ
# [2] = target: T1, Ubiquitin-activating enzyme e1, putative (Leishmania donovani (strain BPK282A1)) (UniProt E9BSI1); assay: Leishmania donovani Ubiquitin Activating Enzyme (LdE1); format: functional; settings: 30 µM
# T1 sequence (whole entry): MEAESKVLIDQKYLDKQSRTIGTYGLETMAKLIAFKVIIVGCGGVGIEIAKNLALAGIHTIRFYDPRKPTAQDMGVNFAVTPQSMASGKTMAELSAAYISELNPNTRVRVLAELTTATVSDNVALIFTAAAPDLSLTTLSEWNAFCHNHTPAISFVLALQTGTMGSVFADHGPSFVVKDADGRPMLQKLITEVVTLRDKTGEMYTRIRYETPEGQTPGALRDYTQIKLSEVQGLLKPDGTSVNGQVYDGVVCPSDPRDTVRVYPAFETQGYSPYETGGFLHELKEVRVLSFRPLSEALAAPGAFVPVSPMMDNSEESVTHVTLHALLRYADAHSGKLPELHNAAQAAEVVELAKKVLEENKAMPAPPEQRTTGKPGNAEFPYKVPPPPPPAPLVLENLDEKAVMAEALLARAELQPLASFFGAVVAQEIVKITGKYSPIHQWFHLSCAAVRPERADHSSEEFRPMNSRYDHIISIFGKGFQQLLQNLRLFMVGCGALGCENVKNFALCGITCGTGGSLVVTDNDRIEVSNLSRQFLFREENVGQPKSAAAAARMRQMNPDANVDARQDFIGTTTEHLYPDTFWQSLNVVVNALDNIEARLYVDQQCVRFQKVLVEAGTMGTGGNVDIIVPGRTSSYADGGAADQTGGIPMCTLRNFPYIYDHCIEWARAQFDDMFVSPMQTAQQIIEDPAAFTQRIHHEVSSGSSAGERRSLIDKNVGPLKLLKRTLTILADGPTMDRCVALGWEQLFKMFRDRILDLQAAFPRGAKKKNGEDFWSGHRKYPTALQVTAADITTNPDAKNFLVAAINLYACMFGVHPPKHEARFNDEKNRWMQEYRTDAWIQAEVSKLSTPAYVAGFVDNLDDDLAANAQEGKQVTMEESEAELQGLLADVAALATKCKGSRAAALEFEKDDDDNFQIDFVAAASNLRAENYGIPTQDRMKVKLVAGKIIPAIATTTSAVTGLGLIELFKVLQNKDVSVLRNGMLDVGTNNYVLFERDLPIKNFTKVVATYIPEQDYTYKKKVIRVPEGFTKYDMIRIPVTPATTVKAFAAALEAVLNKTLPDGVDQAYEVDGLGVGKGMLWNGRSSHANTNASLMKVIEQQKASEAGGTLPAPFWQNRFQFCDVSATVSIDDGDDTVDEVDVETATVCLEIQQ
# [3] = target: AMP-activated protein kinase, AMPK (Homo sapiens) (UniProt P54646+O43741+P54619+Q9UGJ0+Q9Y478+Q13131+Q9UGI9); assay: AMP-dependent Kinase enzyme assay. An in vitro enzyme assay that detects ADP turnover that is directly proportional to AMPK activity. This uses naive AMPK that is activated during the assay with MK-8722; format: functional; settings: 30 µM
# [4] = target: Sialic acid-binding Ig-like lectin 9 (Homo sapiens) (UniProt Q9Y336); assay: Hs-Siglec9 ALPHAscreen SOP 20170721; settings: 10 µM
# Sequence of Sialic acid-binding Ig-like lectin 9 (Homo sapiens) (Q9Y336 whole entry): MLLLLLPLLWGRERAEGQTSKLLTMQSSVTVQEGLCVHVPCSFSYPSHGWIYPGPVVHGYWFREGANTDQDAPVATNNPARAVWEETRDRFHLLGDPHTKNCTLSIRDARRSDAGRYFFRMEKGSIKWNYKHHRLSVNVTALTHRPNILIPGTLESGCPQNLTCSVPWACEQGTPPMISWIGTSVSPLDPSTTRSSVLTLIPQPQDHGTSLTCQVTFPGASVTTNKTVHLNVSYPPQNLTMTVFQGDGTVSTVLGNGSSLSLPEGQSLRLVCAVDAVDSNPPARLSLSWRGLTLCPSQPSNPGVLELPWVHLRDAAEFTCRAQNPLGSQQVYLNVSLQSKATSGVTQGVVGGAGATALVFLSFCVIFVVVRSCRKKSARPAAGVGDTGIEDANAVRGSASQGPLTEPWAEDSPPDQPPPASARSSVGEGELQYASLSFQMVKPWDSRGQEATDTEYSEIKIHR
# Trypanosoma cruzi = assay: Trypanosoma cruzi phosphomannomutase and mannose-1-phosphate guanylyltransferase assay; format: functional; settings: 10 µM
# [5] = target: T2, Arginase-2, mitochondrial (Homo sapiens) (UniProt P78540); assay: in vitro enzyme assay to detect the production of urea directly proportional to the activity of Arginase II; format: functional; settings: 33.3 µM; also: in the data most compounds retested in dose-response had high values
# T2 sequence (whole entry): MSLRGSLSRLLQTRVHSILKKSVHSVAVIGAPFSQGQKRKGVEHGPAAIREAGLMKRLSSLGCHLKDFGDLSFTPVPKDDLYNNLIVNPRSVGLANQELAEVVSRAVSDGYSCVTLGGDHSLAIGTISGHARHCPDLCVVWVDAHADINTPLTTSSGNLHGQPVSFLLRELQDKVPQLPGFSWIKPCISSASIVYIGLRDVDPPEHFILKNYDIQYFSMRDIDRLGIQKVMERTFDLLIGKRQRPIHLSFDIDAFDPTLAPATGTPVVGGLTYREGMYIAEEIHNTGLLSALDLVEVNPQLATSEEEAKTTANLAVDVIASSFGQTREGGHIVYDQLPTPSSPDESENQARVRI
# [6] = target: T3, Proteasome subunit beta (Trypanosoma cruzi) (UniProt O96673); assay: Trypanosoma cruzi proteasome chymotrypsin-like activity (TcProtChymo) assay.; also: in the data most compounds retested in dose-response had high values; format: functional; settings: 9.37 µM
# T3 sequence (whole entry): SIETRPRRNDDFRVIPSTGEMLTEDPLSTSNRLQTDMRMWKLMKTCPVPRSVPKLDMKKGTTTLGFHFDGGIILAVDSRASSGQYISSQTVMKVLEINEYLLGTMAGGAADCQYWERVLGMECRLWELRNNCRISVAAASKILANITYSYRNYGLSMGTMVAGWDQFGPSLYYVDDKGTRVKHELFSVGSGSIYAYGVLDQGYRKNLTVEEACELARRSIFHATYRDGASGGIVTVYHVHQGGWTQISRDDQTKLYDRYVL
# Homo sapiens = organism: Homo sapiens; assay: To identify inhibition of the IFN signalling (Jak-Stat) pathway via expression of an eGFP reporter gene under the control of an IFN-stimulated response element (ISRE) containing MxA promoter.; format: functional; settings: 30 µM
# [7] = target: T4, Tyrosyl-tRNA synthetase, putative (Trypanosoma cruzi (strain CL Brener)) (UniProt Q4DSP6); assay: Trypanosoma cruzi tyrosyl tRNA synthetase (TcYRS) _High Tyrosine SOP; format: functional; settings: 30 µM; also: in the data most compounds retested in dose-response had high values
# T4 sequence (whole entry): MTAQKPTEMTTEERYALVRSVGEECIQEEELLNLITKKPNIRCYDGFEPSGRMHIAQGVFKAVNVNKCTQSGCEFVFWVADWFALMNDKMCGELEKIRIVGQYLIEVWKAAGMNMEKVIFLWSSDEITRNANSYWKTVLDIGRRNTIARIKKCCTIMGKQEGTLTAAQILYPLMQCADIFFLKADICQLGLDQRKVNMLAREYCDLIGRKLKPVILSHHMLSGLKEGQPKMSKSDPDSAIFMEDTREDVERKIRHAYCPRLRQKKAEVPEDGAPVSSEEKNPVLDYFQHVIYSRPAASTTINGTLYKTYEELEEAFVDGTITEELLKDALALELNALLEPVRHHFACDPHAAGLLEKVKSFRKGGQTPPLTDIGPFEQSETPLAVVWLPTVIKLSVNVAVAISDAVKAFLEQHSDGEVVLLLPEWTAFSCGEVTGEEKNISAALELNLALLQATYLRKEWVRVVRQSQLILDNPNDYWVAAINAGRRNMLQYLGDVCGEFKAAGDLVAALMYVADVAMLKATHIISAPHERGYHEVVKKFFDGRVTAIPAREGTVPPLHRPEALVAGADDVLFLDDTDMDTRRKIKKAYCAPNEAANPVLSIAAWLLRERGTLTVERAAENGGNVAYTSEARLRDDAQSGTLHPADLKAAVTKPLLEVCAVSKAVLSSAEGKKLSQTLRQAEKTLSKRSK
# [8] = target: T4, Tyrosyl-tRNA synthetase, putative (Trypanosoma cruzi (strain CL Brener)); assay: Trypanosoma cruzi tyrosyl tRNA synthetase (TcYRS) SOP; format: functional; settings: 30 µM
# [9] = target: Chromo domain-containing protein 1 (Saccharomyces cerevisiae (strain ATCC 204508 / S288c) (Baker's yeast)) (UniProt P32657); assay: ScCHD-1 Enzyme Inhibition Assay; format: functional; settings: 30 µM; also: in the data most compounds retested in dose-response had high values
# Sequence of Chromo domain-containing protein 1 (Saccharomyces cerevisiae (strain ATCC 204508 / S288c) (Baker's yeast)) (P32657 whole entry, the tested form may be a part): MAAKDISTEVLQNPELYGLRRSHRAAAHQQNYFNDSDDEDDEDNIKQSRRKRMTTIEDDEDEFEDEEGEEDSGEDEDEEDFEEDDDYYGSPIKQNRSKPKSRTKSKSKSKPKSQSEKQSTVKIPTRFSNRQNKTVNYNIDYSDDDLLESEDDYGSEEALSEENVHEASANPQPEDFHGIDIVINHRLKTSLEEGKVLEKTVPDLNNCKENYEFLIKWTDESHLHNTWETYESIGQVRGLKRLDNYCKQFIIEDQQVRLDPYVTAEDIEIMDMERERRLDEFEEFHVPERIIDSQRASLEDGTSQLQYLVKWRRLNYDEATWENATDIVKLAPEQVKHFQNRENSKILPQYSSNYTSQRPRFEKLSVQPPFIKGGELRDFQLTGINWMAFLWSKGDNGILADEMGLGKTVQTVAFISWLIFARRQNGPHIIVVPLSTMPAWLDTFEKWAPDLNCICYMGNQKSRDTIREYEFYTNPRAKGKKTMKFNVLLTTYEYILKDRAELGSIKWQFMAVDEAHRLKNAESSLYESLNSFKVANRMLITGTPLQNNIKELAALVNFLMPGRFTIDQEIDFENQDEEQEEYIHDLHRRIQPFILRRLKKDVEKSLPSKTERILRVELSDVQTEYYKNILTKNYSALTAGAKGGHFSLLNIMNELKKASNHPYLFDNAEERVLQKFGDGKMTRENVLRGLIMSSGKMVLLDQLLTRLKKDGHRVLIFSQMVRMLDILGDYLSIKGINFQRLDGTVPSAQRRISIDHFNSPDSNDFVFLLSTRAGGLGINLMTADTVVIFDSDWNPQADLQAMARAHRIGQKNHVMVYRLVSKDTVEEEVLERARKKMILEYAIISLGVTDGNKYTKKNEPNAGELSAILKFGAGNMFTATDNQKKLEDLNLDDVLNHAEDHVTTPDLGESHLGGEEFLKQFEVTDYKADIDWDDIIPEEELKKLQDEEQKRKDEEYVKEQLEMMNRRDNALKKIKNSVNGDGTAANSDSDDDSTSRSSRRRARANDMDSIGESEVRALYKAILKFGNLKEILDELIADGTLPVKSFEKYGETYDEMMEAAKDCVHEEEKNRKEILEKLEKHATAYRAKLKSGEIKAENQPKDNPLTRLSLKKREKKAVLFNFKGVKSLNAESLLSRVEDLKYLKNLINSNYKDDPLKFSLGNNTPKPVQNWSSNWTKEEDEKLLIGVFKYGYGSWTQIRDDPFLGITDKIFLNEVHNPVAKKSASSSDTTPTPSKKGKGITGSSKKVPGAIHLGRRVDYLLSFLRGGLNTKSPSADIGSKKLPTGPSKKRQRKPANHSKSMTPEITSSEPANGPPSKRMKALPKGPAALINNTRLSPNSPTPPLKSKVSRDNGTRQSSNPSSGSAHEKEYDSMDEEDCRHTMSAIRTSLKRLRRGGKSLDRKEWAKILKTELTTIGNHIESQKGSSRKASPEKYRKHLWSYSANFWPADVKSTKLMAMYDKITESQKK
SMILES,Percent Effect [1] [%],Percent Effect [2] [%],Percent Effect [3] [%],Percent Effect [4] [%],Percent Effect (Trypanosoma cruzi) [%],Percent Effect [5] [%],Percent Effect [6] [%],Percent Effect (Homo sapiens) [%],Percent Effect [7] [%],Percent Effect [8] [%],Percent Effect [9] [%]
CN(C)c1cc(CNC(=O)c2ccc(=O)[nH]n2)ccn1,-2.65,18.2,-1.88,-14.6,3.82,-2.32,17.9,4.06,9.52,30.6,-19.7
CC(C)(C)NC(=O)CN1CCN(C(=O)Nc2ccc(F)cc2F)CC1,-2.23,5.48,8.1,-2.38,-8.73,-0.399,6.76,10.3,3.12,6.17,-2.48
CN(C)C(=O)[C@H]1C[C@@H]2CCN(C3CCOCC3)C[C@H]2O1,-0.651,2.67,-1.32,-3.17,4.44,-50.7,-1.03,-1.34,-1.04,-5,-4.08
COc1ccc2c(c1)CCN(CCC(=O)O)CC2,0.2,16.2,-5.1,15.3,1.74,1.91,13.6,6.58,5.82,17.1,-1.92
Cc1ccc(CN2C[C@@H]3COC[C@H](NS(C)(=O)=O)[C@@H]3C2)o1,-3.56,13.3,3.44,-1.89,-4.05,-56.8,7.86,12.6,4.17,15,-6.77
Cc1nc(CC(=O)N2CCCN(c3ccc(C#N)cc3)CC2)cs1,-2.43,0,5.74,-0.961,-5.55,-4.73,14.5,2.28,2.13,5.2,-1.52
CC(=O)c1ccc(N2CCC(CO)(CCOc3ccccc3)CC2)nc1,-4.34,0,3.88,4.67,-3.05,20.7,9.48,20.6,3.23,8.64,1.85
O=C(c1cnc(C2CC2)s1)N1CCCC(n2cccn2)C1 (configuration not stated),-2.59,8.11,-1.44,-0.959,-7.26,-5.61,1.26,21,6.4,11.1,-5.53
Cn1cc(-c2csc(N3CCN(C(=O)OC(C)(C)C)CC3)n2)cn1,-0.688,4.17,-13.6,7.74,1.85,30.5,8.42,57.3,10.5,12.8,-1.57
CCn1cnnc1CNC(=O)c1cc(Cl)ccc1OC,-2.18,8.86,8.8,-1.08,-2.56,3.66,11.2,7.84,9.38,15.2,-11.8
Cc1cc(C(F)(F)F)c2c(C3CCN(S(=O)(=O)N(C)C)CC3)noc2n1,-2.53,12.2,6.65,11.8,-0.395,1.62,6.55,3.27,6.45,16.9,-15.2
Cc1nn(CC(C)C)c(N(C)C)c1CNCc1cccc2c1OCO2,3.79,13.5,-13.1,-3.94,-8.02,-12,16.9,13.9,7.39,11.1,-4.83
CCCNC(=O)CCC(=O)Nc1ccc(-n2cncn2)c(F)c1,-7,2.63,-2.96,4.31,-6.2,-2.68,-0.501,29.1,-0.49,0,-1.12
CCc1nc(NCCCn2cccn2)c2c(n1)c(C)nn2C,-3.56,20,-0.746,2.66,0.197,-0.528,17.6,8.9,6.35,12.8,-12.1
Cc1cc(C(=O)NCc2ccnc(N(C)C)c2)c(C)o1,-4.79,23.4,-3.99,-6.37,-5.24,-1.42,8.62,-12,4.85,12.2,-10.6
Cc1cnn(C2CN(CC(=O)NCCc3ccccc3)C2)c1,-3.73,-10.5,3.48,3.23,1.21,-2.16,-0.254,8.21,5.42,13.6,4.88
CC(=O)N(Cc1ncc(C)o1)C1CCN(Cc2ccncc2Cl)C1 (configuration not stated),-2.28,15.6,-3.8,-0.636,3.62,1.05,11.2,-2.79,11.4,30.6,-18.4
Cc1cc(CN2CCN(C(=O)CCc3cccc(F)c3F)CC2)on1,2.13,0,-6.33,7.49,5.99,10.9,0.862,-0.409,-0.529,4.88,0.403
COCCn1ccc(=O)c(OCC(=O)Nc2ccccc2)c1C,-2.63,6.67,2.07,6.98,1.38,1.23,19.4,-6.23,1.06,20.5,-0.358
COc1cc(N2C[C@H]3OCC[C@H]3[C@H](C(=O)NC3CC3)C2)ncn1,-2.33,5.48,-1.57,8.48,2.18,0.399,6.93,0.456,9.38,6.17,-1.62
CC(C)n1ccnc1C1CCCN(c2ccccn2)C1 (configuration not stated),-4.71,5.33,-0.644,4,-2.43,0,18.7,15.1,3.83,11.1,-7.89
CN(c1ccncn1)C1CC2(CCN(C(=O)c3cccs3)C2)C1 (configuration not stated),-5.11,1.35,1.54,8.09,2.96,-2.09,1.09,11.6,-6.45,-6.49,-17.8
